Assays:
Settings in all cases: Compound Concentration (nM):1000
NEK3 = tested on: NEK3
NEK4 = tested on: NEK4
NEK5 = tested on: NEK5
NEK6 = tested on: NEK6
NEK7 = tested on: NEK7
NEK9 = tested on: NEK9
NIK = tested on: T1, NIK
T1 construct: gene MAP3K14

NIM1 = tested on: T2, NIM1
T2 construct: gene MGC42105

NLK = tested on: NLK
OSR1 = tested on: T3, OSR1
T3 construct: gene OXSR1
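Further: KINOMEscan scanMAX binding as percent activity remaining versus control; lower means stronger binding.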

Row | Structure (SMILES) | Percent Control (NEK3) | Percent Control (NEK4) | Percent Control (NEK5) | Percent Control (NEK6) | Percent Control (NEK7) | Percent Control (NEK9) | Percent Control (NIK) | Percent Control (NIM1) | Percent Control (NLK) | Percent Control (OSR1)
1 | Cc1cc(O)cc(C)c1/C=C/c1cncc(C(N)=O)c1 [GW435821X] | 89% | 86% | 100% | 100% | 100% | 100% | 100% | 100% | 92% | 100%
2 | CC1=C(C(=O)Nc2ccc3[nH]ncc3c2)C(c2ccc3ccccc3c2)CC(=O)N1 (stereo not drawn) [GSK270822A] | 70% | 84% | 100% | 100% | 77% | 70% | 82% | 77% | 98% | 74%
3 | NS(=O)(=O)c1ccc(N/N=C2\C(=O)Nc3ccc(-c4cnco4)cc32)cc1 [GW276655] | 96% | 99% | 72% | 77% | 82% | 79% | 37% | 84% | 100% | 100%
4 | Cl.c1ccc(Cc2nc3ccc(Nc4ncnc5ccccc45)cc3[nH]2)cc1 [GR269666A] | 100% | 100% | 100% | 100% | 100% | 100% | 100% | 94% | 100% | 100%
5 | NS(=O)(=O)c1ccc(Nc2ncc(-c3ccccc3)o2)cc1 [GW572399X] | 84% | 100% | 100% | 100% | 78% | 100% | 91% | 96% | 100% | 100%
6 | O=C1Nc2ccc(C(=O)c3ccco3)cc2C1=Cc1cc(Cl)c(O)c(Cl)c1 [GW406108X] | 100% | 83% | 100% | 94% | 100% | 100% | 100% | 93% | 100% | 100%
7 | COc1ccc2[nH]c3c4[nH]c5ccc(OC)cc5c4c4c(c3c2c1)C(=O)NC4=O [GW296115X] | 67% | 85% | 76% | 87% | 92% | 100% | 20% | 100% | 52% | 100%
8 | NS(=O)(=O)c1ccc(N/N=C2\C(=O)Nc3ccc(Cl)cc32)cc1 [GW280670X] | 100% | 100% | 100% | 100% | 100% | 100% | 100% | 100% | 100% | 100%
9 | COc1cc(C)c(N(C)C(=O)CN(C)C)cc1Nc1nc(Nc2cccc(F)c2C(N)=O)c2cc[nH]c2n1 [GSK2219385] | 94% | 100% | 94% | 100% | 91% | 90% | 100% | 80% | 95% | 100%

Reference: PMC7826789 (International Journal of Molecular Sciences, 2021)
